These results are taken from PubChem BioAssay (NCATS).

Measured potencies and affinities stand elsewhere. Active and inactive are the calls of the source. The rule behind the calls is not given here.
Note: 0% is about no effect.

For this experiment the following is noted: Ebola virus entry assay, green fluorescence channel.
In the case of `O=C(O)CCCCC(=O)O`, the efficacy was -12.4% (inactive).

On to `CN(c1nccc(=O)[nH]1)C1CCN(c2nc3ccccc3n2Cc2ccc(F)cc2)CC1`, for which the efficacy is 66.4% (inactive).

Take `C[C@@H]1O[C@@H](OC[C@H]2O[C@@H](Oc3c(-c4ccc(O)c(O)c4)oc4cc(O)cc(O)c4c3=O)[C@H](O)[C@@H](O)[C@@H]2O)[C@H](O)[C@H](O)[C@H]1O`: the efficacy is 21.1% (inactive).

Consider `O=C1OC(c2ccc(O)c(S(=O)(=O)O)c2)(c2ccc(O)c(S(=O)(=O)O)c2)c2c(Br)c(Br)c(Br)c(Br)c21`, for which the efficacy is 32.9% (inactive).

Regarding `CC(NN)c1ccccc1` (stereo unspecified), the efficacy is -30% (inactive).

Take `O=c1c(C2CC(c3ccc(-c4ccc(Br)cc4)cc3)Cc3ccccc32)c(O)sc2ccccc12` (stereo unspecified): the efficacy is 37.1% (inactive).

Take `Nc1ccc(S(=O)(=O)NC(=O)c2ccccc2)cc1`: the efficacy was -38.1% (inactive).

As to `Cn1cc(S(C)=O)c(=O)c2ccc(F)cc21` (stereo unspecified), the efficacy was -15.1% (inactive).

`CCCc1ccc(OCC(=O)N2CCN(C(=O)COc3ccc(CCC)cc3OC)CC2)c(OC)c1`: the efficacy was 12.4% (inactive).

On to `COc1cc2nc(Cl)nc(N)c2cc1OC`, for which the efficacy was -33.8% (inactive).

With `CC(=O)N(CC(O)CO)c1c(I)c(C(=O)NCCO)c(I)c(C(=O)NCC(O)CO)c1I` (stereo unspecified), the efficacy is -10.6% (inactive).

With `C[C@]12CC[C@H]3[C@@H](CCC4=CC(=O)CC[C@@H]43)[C@@H]1CC[C@@H]2OC(=O)CCC1CCCCC1`, the efficacy is -18.4% (inactive).

On to `CC(=O)SCC(CC(=O)c1ccc(C)cc1)C(=O)O` (stereo unspecified), for which the efficacy is 17.3% (inactive).

Take `CCOC(=O)c1cnc2c(cnn2CC)c1NN=C(C)C`: the efficacy is -8.64% (inactive).

As for `Cc1ccccc1OCC(O)CO` (stereo unspecified), the efficacy was 25.5% (inactive).

In the case of `Cc1ccsc1/C=C/C1=NCCCN1C`, the efficacy is -24.4% (inactive).

Regarding `CC(=O)OCC(=O)[C@H]1CC[C@H]2[C@@H]3CCC4=CC(=O)CC[C@]4(C)[C@H]3CC[C@]12C`, the efficacy is -27% (inactive).

For `CC1c2ccccc2CN1NC(=O)c1ccc(Cl)c(S(N)(=O)=O)c1` (stereo unspecified), the efficacy is 14.8% (inactive).

Consider `Cc1nc(-c2ccc(Cl)cc2)oc1COC(C)(C)C(=O)O`, for which the efficacy is -18.2% (inactive).

As to `CCN(CC)CCNC(=O)c1ccc(N)cc1`, the efficacy was -17.1% (inactive).

In the case of `Cc1ncc(CO)c(CO)c1O`, the efficacy was -13.2% (inactive).
